Inconclusive results are not listed. Values without a mark were called inactive. The call rests on the fitted dose curve; in most records, active means well fitted inhibition curve with a large enough effect; inconclusive means small, poorly fitted or top-dose-only effect, or effect the other way; inactive means flat fitted curve, though single readings scatter.
These compounds were tested against Ubiquitin carboxyl-terminal hydrolase 2 (Homo sapiens) (UniProt O75604) (assay: Confirmation Assay for Inhibitors of Ubiquitin-specific Protease USP2a Using CHOP2 as the Reporter). Conditions: USP2 core, Ub-CHOP2 coupled reporter fluorescence; series mostly up to 38.3 µM; activity change, negative = inhibition: at the top concentration.
Summary of the method: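 Ub-CHOP2 cleavage coupled to reporter activation was read by fluorescence after 60 min at RT, with 25 nM final Ub-CHOP2 and substrate. Enzyme (10 nM final USP2 core) first sat 30 min with compound; data were normalized to NEM and fitted to concentration-response curves.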
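Further: plate controls were DMSO wells for no effect and full inhibition by NEM control for full effect; nearly all actives have a fitted effect of over 55% in size.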

Sequence of Ubiquitin carboxyl-terminal hydrolase 2 (Homo sapiens) (O75604 whole entry, looked up): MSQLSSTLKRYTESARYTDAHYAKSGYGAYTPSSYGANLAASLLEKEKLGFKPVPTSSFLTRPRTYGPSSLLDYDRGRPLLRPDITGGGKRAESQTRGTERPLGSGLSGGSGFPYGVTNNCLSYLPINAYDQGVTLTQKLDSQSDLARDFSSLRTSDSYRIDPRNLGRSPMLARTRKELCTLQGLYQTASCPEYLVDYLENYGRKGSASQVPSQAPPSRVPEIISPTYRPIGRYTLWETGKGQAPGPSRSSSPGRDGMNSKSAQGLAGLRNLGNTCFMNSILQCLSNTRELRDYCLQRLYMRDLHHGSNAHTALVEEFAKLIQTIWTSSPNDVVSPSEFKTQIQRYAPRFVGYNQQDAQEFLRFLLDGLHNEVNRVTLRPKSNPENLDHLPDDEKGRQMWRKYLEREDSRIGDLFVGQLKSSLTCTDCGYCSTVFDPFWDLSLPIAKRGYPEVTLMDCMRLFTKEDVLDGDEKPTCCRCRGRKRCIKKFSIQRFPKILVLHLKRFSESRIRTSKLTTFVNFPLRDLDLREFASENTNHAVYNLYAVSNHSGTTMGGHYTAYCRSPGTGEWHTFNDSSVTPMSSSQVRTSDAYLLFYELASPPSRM

| Structure (SMILES) | activity change, negative = inhibition [%] |
| --- | --- |
| CCCNC(=O)NCc1ccc(N2CCCC2=O)cc1 | -1.66 |
| N#CC(c1ccccc1)c1ccc(C(=O)c2ccc(F)cc2)cc1 (stereo not given) | 3.03 |
| COc1cccc(N2C(=O)C3CCCN3C2c2ccc(N(C)C)cc2)c1 (stereo not given) | -1.37 |
| O/N=C/c1ccccc1OCc1ccccc1F | 3.9 |
| COc1cccc(NC(=O)CSc2nncn2-c2ccccn2)c1 | 4.05 |
| O=C(O)CP(=O)(c1ccccc1)c1ccccc1 | 0.641 |
| CC(C)(C)C1CCC2(CC1)Nc1cccc3cccc(c13)N2 | -4.19 |
| CCC(CO)Oc1cc(NCc2cccc(C)c2)c2ncn(C(C)C)c2c1 (stereo not given) | 6.16 |
| CCCC(=O)Nc1ccc(N2CCN(C(=O)c3cc4ccccc4o3)CC2)cc1 | 4.98 |
| c1ccc(-c2nc3nc4ccccc4nc3n2Cc2ccco2)cc1 | 5.83 |

— PubChem BioAssay AID493168 (National Center for Advancing Translational Sciences (NCATS), 2011)
